# The supplement of paper PMC8728848
# The entries come from a sample that favours the strongest signals as a whole.
# How the values were obtained:
# Assay in all cases: glycan array binding signal (z-score within array); higher = stronger binding
# Details in all cases: glycan notation: IUPAC condensed, linker removed
# [1] = molecular target: Fuc(a1-2)Gal(b1-3)[Fuc(a1-4)]GlcNAc(b1-2)Man(a1-3)[Fuc(a1-2)Gal(b1-3)[Fuc(a1-4)]GlcNAc(b1-2)Man(a1-3)]Man(b1-4)GlcNAc(b1-4)GlcNAc
# Summary of the method: (§1)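 Arrays were curated from the Consortium for Functional Glycomics database, 3228 in total, and kept only where the protein sequence was available. Binding is expressed as a within-array Z-score. This score was averaged across arrays of the same protein sequence at different concentrations or buffers and across linkers, and negative values can be read as non-binding.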
# [2] = molecular target: Fuc(a1-2)Gal(b1-4)GlcNAc(b1-2)Man(a1-3)[Fuc(a1-2)Gal(b1-4)GlcNAc(b1-2)Man(a1-6)]Man(b1-4)GlcNAc(b1-4)[Fuc(a1-6)]GlcNAc
# Summary of the method: as §1
# [3] = molecular target: Fuc(a1-2)Gal(b1-4)GlcNAc(b1-3)Gal(b1-4)GlcNAc
# Summary of the method: as §1
# [4] = molecular target: Fuc(a1-2)Gal(b1-4)GlcNAc(b1-6)GalNAc
# Summary of the method: as §1
# [5] = molecular target: Fuc(a1-2)Gal(b1-4)[Fuc(a1-3)]GlcNAc
# Summary of the method: as §1
# Fuc(a1-2)[Gal(a1-3)]Gal = molecular target: Fuc(a1-2)[Gal(a1-3)]Gal
# Summary of the method: as §1
# [6] = molecular target: Fuc(a1-2)[Gal(a1-4)]Gal(b1-4)GlcNAc
# Summary of the method: as §1
# [7] = molecular target: Fuc(a1-2)[GalNAc(a1-3)]Gal(b1-3)GlcNAc(b1-2)Man(a1-3)[Fuc(a1-2)[GalNAc(a1-3)]Gal(b1-3)GlcNAc(b1-2)Man(a1-6)]Man(b1-4)GlcNAc(b1-4)GlcNAc
# Summary of the method: as §1
# [8] = molecular target: Fuc(a1-2)[GalNAc(a1-3)]Gal(b1-4)GlcNAc(b1-3)Gal(b1-4)GlcNAc
# Summary of the method: as §1
# [9] = molecular target: Fuc(a1-2)[GalNAc(a1-3)]Gal(b1-4)GlcNAc(b1-3)GalNAc
# Summary of the method: as §1
# Fuc(a1-3)GlcNAc = molecular target: Fuc(a1-3)GlcNAc
# Summary of the method: as §1
# [10] = molecular target: Fuc(a1-3)[Gal(b1-4)]GlcNAc(b1-2)Man(a1-3)[Fuc(a1-3)[Gal(b1-4)]GlcNAc(b1-2)Man(a1-6)]Man(b1-4)GlcNAc(b1-4)GlcNAc
# Summary of the method: as §1
# [11] = molecular target: Fuc(a1-3)[GalNAc(b1-4)]GlcNAc
# Summary of the method: as §1
# Fuc(b1-3)GlcNAc = molecular target: Fuc(b1-3)GlcNAc
# Summary of the method: as §1
# [12] = molecular target: Gal(a1-4)Gal(b1-4)GlcNAc(b1-2)Man(a1-3)[Gal(a1-4)Gal(b1-4)GlcNAc(b1-2)Man(a1-6)]Man(b1-4)GlcNAc(b1-4)GlcNAc
# Summary of the method: as §1
# Gal(a1-6)Glc = molecular target: Gal(a1-6)Glc
# Summary of the method: as §1
# Gal(b1-2)Gal = molecular target: Gal(b1-2)Gal
# Summary of the method: as §1
# [13] = molecular target: Gal(b1-3)GlcNAc(b1-2)Man(a1-3)[Gal(b1-3)GlcNAc(b1-2)Man(a1-6)]Man(b1-4)GlcNAc(b1-4)[Fuc(a1-6)]GlcNAc
# Summary of the method: as §1
# [14] = molecular target: Gal(b1-3)GlcNAc(b1-2)[Gal(b1-3)GlcNAc(b1-6)]Man(a1-6)[Gal(b1-3)GlcNAc(b1-2)Man(a1-3)]Man(b1-4)GlcNAc(b1-4)GlcNAc
# Summary of the method: as §1
# [15] = molecular target: Gal(b1-3)[Fuc(a1-4)]GlcNAc(b1-3)Gal(b1-4)[Fuc(a1-3)]GlcNAc
# Summary of the method: as §1
# [16] = molecular target: Gal(b1-3)[Fuc(a1-4)]GlcNAc(b1-6)GalNAc
# Summary of the method: as §1
# [17] = molecular target: Gal(b1-3)[GlcNAc(b1-6)]GalNAc
# Summary of the method: as §1
# Gal(b1-4)Glc = molecular target: Gal(b1-4)Glc
# Summary of the method: as §1
# [18] = molecular target: Gal(b1-4)GlcNAc(b1-2)Man(a1-3)[Gal(b1-4)GlcNAc(b1-2)Man(a1-6)][GlcNAc(b1-4)]Man(b1-4)GlcNAc(b1-4)[Fuc(a1-6)]GlcNAc
# Summary of the method: as §1
# [19] = molecular target: Gal(b1-4)GlcNAc(b1-2)[Gal(b1-4)GlcNAc(b1-4)]Man(a1-3)[GlcNAc(b1-4)][Gal(b1-4)GlcNAc(b1-2)[Gal(b1-4)GlcNAc(b1-6)]Man(a1-6)]Man(b1-4)GlcNAc(b1-4)GlcNAc
# Summary of the method: as §1
# [20] = molecular target: Gal(b1-4)GlcNAc(b1-2)[Gal(b1-4)GlcNAc(b1-6)]Man(a1-6)[GlcNAc(b1-4)][Gal(b1-4)GlcNAc(b1-2)Man(a1-3)]Man(b1-4)GlcNAc(b1-4)GlcNAc
# Summary of the method: as §1
# [21] = molecular target: Gal(b1-4)GlcNAc(b1-3)Gal(b1-4)GlcNAc(b1-2)Man(a1-3)[Gal(b1-4)GlcNAc(b1-3)Gal(b1-4)GlcNAc(b1-2)Man(a1-6)]Man(b1-4)GlcNAc(b1-4)GlcNAc
# Summary of the method: as §1
# [22] = molecular target: Gal(b1-4)GlcNAc(b1-3)Gal(b1-4)GlcNAc(b1-2)[Gal(b1-4)GlcNAc(b1-3)Gal(b1-4)GlcNAc(b1-6)]Man(a1-6)[Gal(b1-4)GlcNAc(b1-3)Gal(b1-4)GlcNAc(b1-2)Man(a1-3)]Man(b1-4)GlcNAc(b1-4)[Fuc(a1-6)]GlcNAc
# Summary of the method: as §1
# [23] = molecular target: Gal(b1-4)GlcNAc(b1-3)Gal(b1-4)GlcNAc(b1-3)Gal(b1-4)GlcNAc
# Summary of the method: as §1
# [24] = molecular target: Gal(b1-4)GlcNAc(b1-3)Gal(b1-4)GlcNAc(b1-3)Gal(b1-4)GlcNAc(b1-2)[Gal(b1-4)GlcNAc(b1-3)Gal(b1-4)GlcNAc(b1-3)Gal(b1-4)GlcNAc(b1-6)]Man(a1-6)[Gal(b1-4)GlcNAc(b1-3)Gal(b1-4)GlcNAc(b1-3)Gal(b1-4)GlcNAc(b1-2)Man(a1-3)]Man(b1-4)GlcNAc(b1-4)[Fuc(a1-6)]GlcNAc
# Summary of the method: as §1
binder,measurement,setting,value
Clone646PsrP (Streptococcus pneumoniae) (protein) MDHHHHHHHHASENLYFQGAPAINASLNIAKSETKVYTGEGVDSVYRVPIYYKLKVTNDGSKLTFTYTVTYVNPKTNDLGNISSMRPGYSIYNSGTSTQTMLTLGSDLGKPSGVKNYITDKNGRQVLSYNTSTMTTQGSGYTWGNGAQMNGFFAKKGYGLTSSWTVPITGTDTSFTFTPYAARTDRIGINYFNGGGKVVESSTTSQSLSQSKSLSVSAS,glycan array binding signal (z-score),[1],1.88
same,glycan array binding signal (z-score),[2],0.523
same,glycan array binding signal (z-score),[3],-0.74
same,glycan array binding signal (z-score),[4],2.58
same,glycan array binding signal (z-score),[5],0.085
same,glycan array binding signal (z-score),Fuc(a1-2)[Gal(a1-3)]Gal,-0.314
same,glycan array binding signal (z-score),[6],0.495
same,glycan array binding signal (z-score),[7],-0.761
same,glycan array binding signal (z-score),[8],-0.638
same,glycan array binding signal (z-score),[9],0.378
same,glycan array binding signal (z-score),Fuc(a1-3)GlcNAc,0.18
same,glycan array binding signal (z-score),[10],-0.096
same,glycan array binding signal (z-score),[11],0.979
same,glycan array binding signal (z-score),Fuc(b1-3)GlcNAc,1.31
same,glycan array binding signal (z-score),[12],-0.434
same,glycan array binding signal (z-score),Gal(a1-6)Glc,0.015
same,glycan array binding signal (z-score),Gal(b1-2)Gal,2.94
same,glycan array binding signal (z-score),[13],-0.421
same,glycan array binding signal (z-score),[14],9.03
same,glycan array binding signal (z-score),[15],-0.797
same,glycan array binding signal (z-score),[16],-0.757
same,glycan array binding signal (z-score),[17],0.41
same,glycan array binding signal (z-score),Gal(b1-4)Glc,0.581
same,glycan array binding signal (z-score),[18],-0.984
same,glycan array binding signal (z-score),[19],-0.776
same,glycan array binding signal (z-score),[20],-0.887
same,glycan array binding signal (z-score),[21],0.169
same,glycan array binding signal (z-score),[22],-0.263
same,glycan array binding signal (z-score),[23],-0.913
same,glycan array binding signal (z-score),[24],-0.442
